The results in this text go back to PubChem BioAssay (NCI).

Among the test systems are SK-MEL-2 melanoma; EKVX NSCLC; SN12C renal; UO-31 renal; TK-10 renal; ACHN renal; A498 renal; CCRF-CEM leukemia; MOLT-4 leukemia; SR leukemia; RPMI-8226 leukemia; OVCAR-8 ovarian; OVCAR-5 ovarian; OVCAR-4 ovarian; SK-OV-3 ovarian; OVCAR-3 ovarian; HS 578T breast; NCI/ADR-RES ovarian; IGROV1 ovarian.
Assay in all cases: NCI-60 one-dose screen, 48 h (100 = growth as untreated, 0 = no growth, -100 = all killed)
Conditions in all cases: 10 µM unless noted

About 83,000 compounds went through this panel and 20% of them were active in at least one assay; those are over-represented in the sample as a whole.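 Interpretation: 100, growth as untreated; towards 0, rising growth inhibition; 0, no net growth; 0 to -100, cell death. Compounds scoring below 10 were considered active.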 A number with no mark means an inactive call. The source made the active and inactive calls.

Consider `CCNC(=O)Oc1ccc(/C(=C(\C)c2ccc(Cl)cc2)c2ccc(OCCN3CCCCC3)cc2)cc1`, for which the growth with SK-MEL-2 melanoma is 62.9%; with EKVX NSCLC, 57.4%; with SN12C renal, 64.8%; in the assay on UO-31 renal, 39.3%; in the assay on TK-10 renal, 83.7%; in the assay with ACHN renal, 79.9%. Also, the growth in the assay with A498 renal is 83.6%; with CCRF-CEM leukemia, 22.4%; in the assay with MOLT-4 leukemia, 10.7%; in the assay with SR leukemia, -20.8% (active); in the assay with RPMI-8226 leukemia it was -4.11% (active); in the assay on OVCAR-8 ovarian, 70.4%. In addition, the growth in the assay with OVCAR-5 ovarian is 74.9%; in the assay on OVCAR-4 ovarian, 43.7%; in the assay with SK-OV-3 ovarian, 63.2%; with OVCAR-3 ovarian, 60.8%; in the assay with HS 578T breast, 55.9%; in the assay on NCI/ADR-RES ovarian, 64.9%.
As for `Cc1cc(N2CCN(C)CC2)nc(NC2CCCC(Nc3ccnc4cc(Cl)ccc34)C2)n1` (centres undefined), the growth with SK-MEL-2 melanoma was -66.7% (active); in the assay with EKVX NSCLC it was 34.4%; in the assay with SN12C renal, -21% (active); in the assay with UO-31 renal, -100% (active); in the assay on TK-10 renal, -75.8% (active); in the assay with ACHN renal, -88.6% (active). In addition, the growth was 54.5% in the assay on A498 renal; -26% (active) in the assay on CCRF-CEM leukemia; 1.05% (active) in the assay with MOLT-4 leukemia; -31% (active) with SR leukemia; -47.8% (active) in the assay with RPMI-8226 leukemia; 5.87% (active) in the assay on OVCAR-8 ovarian. For the same compound, the growth with OVCAR-5 ovarian was 9.67% (active); with OVCAR-4 ovarian, 20.3%; in the assay with SK-OV-3 ovarian it was 18.6%; in the assay on IGROV1 ovarian, 10.5%; in the assay with OVCAR-3 ovarian, -18.7% (active); with HS 578T breast it was -18.7% (active). In the assay on NCI/ADR-RES ovarian, the growth was 18.7%.
As to `CCN(CC)c1ccc2c(c1)Oc1nc(N)c(C#N)c(N)c1C2Sc1ccc(SC)cc1` (centres undefined), the growth was -59.6% (active) in the assay with SK-MEL-2 melanoma; -3.97% (active) with EKVX NSCLC; -13.4% (active) in the assay on SN12C renal; -79.8% (active) in the assay with UO-31 renal; -35.7% (active) in the assay with TK-10 renal; -46.5% (active) in the assay on ACHN renal. Moreover, the growth with A498 renal is 90%; in the assay on CCRF-CEM leukemia, -15.5% (active); in the assay on MOLT-4 leukemia, -10.7% (active); in the assay on SR leukemia it was -18.8% (active); with RPMI-8226 leukemia, -37.3% (active); in the assay with OVCAR-8 ovarian, -7.42% (active). For the same compound, the growth in the assay with OVCAR-5 ovarian was -27.1% (active); with OVCAR-4 ovarian, -2.7% (active); with SK-OV-3 ovarian, -4.96% (active); in the assay with IGROV1 ovarian, -13.9% (active); in the assay on OVCAR-3 ovarian, -30.4% (active); with HS 578T breast it was 26%. Further, the growth in the assay with NCI/ADR-RES ovarian was 10.8%.
Turning to `COc1ccc2nc(NC(=O)CSc3nnc4n3S(=O)(=O)c3ccccc3N4c3ccccc3)sc2c1`, the growth was 87.9% with SK-MEL-2 melanoma; 94.4% in the assay with EKVX NSCLC; 107% in the assay with SN12C renal; -39.9% (active) in the assay with UO-31 renal; 103% with TK-10 renal; 92.8% with ACHN renal. The growth was 121% with A498 renal; -19.7% (active) in the assay with CCRF-CEM leukemia; 6.47% (active) in the assay with MOLT-4 leukemia; 66.6% with SR leukemia; 66.8% with RPMI-8226 leukemia; 51.2% in the assay on OVCAR-8 ovarian. The growth in the assay on OVCAR-5 ovarian is 94.2%; with OVCAR-4 ovarian, 91.8%; with IGROV1 ovarian, 27.7%; with OVCAR-3 ovarian, 104%; with HS 578T breast it was 89.6%; in the assay with NCI/ADR-RES ovarian it was 93.5%.
`COc1cc2c(cc1-c1c(C)noc1C)ncc1nc(C3CCOCC3)n([C@H](C)COC(F)F)c12`: the growth in the assay on SK-MEL-2 melanoma is 67%; in the assay on EKVX NSCLC, 50.4%; in the assay on SN12C renal, 57%; with UO-31 renal, 15.7%; with TK-10 renal, 25.3%; in the assay on ACHN renal, 34.6%. Besides, the growth was -13.5% (active) in the assay on A498 renal; 48.3% with CCRF-CEM leukemia; 46.6% in the assay on MOLT-4 leukemia; 28.3% in the assay on SR leukemia; 18% with RPMI-8226 leukemia; 42.6% in the assay with OVCAR-8 ovarian. Further, the growth with OVCAR-5 ovarian is 68.4%; with OVCAR-4 ovarian it was 47.9%; with SK-OV-3 ovarian, 1.35% (active); in the assay on IGROV1 ovarian it was 58.8%; in the assay on OVCAR-3 ovarian, 35.2%; in the assay with HS 578T breast, 16.8%. Further, the growth in the assay with NCI/ADR-RES ovarian is 38.4%.
For the compound `CCOC(=O)n1cc(-c2nonc2-c2cn(C)c3ncccc23)c2ccccc21`, the growth was 90.1% with SK-MEL-2 melanoma; 61.2% in the assay with EKVX NSCLC; 87.1% with SN12C renal; 58.4% with UO-31 renal; 98.3% in the assay with TK-10 renal; 80.1% in the assay with ACHN renal. The growth in the assay with A498 renal is 99%; with CCRF-CEM leukemia, 86.6%; with MOLT-4 leukemia it was 69.8%; in the assay on SR leukemia, 60.5%; in the assay with RPMI-8226 leukemia it was 77.9%; with OVCAR-8 ovarian, 92.6%. Further, the growth in the assay with OVCAR-5 ovarian is 94.2%; with OVCAR-4 ovarian it was 71.3%; in the assay on SK-OV-3 ovarian it was 77.6%; with OVCAR-3 ovarian, 85.6%; in the assay on HS 578T breast it was 77.7%; in the assay with NCI/ADR-RES ovarian, 73.1%.
Take `CCCCCC(=O)Oc1ccc(/C(=C(\C)c2ccc(OC)cc2)c2ccc(OCCN3CCCCC3)cc2)cc1`: the growth is 64.7% in the assay with SK-MEL-2 melanoma; 58.5% with EKVX NSCLC; 73.8% in the assay on SN12C renal; 56.2% in the assay with UO-31 renal; 92.7% with TK-10 renal; 74.4% with ACHN renal. The growth in the assay on A498 renal was 92.3%; with CCRF-CEM leukemia, 56.7%; in the assay on MOLT-4 leukemia it was 25.1%; in the assay with SR leukemia, -2% (active); with RPMI-8226 leukemia, 9.96% (active); in the assay with OVCAR-8 ovarian, 74.3%. Also, the growth is 82.2% with OVCAR-5 ovarian; 54.5% with OVCAR-4 ovarian; 68.2% in the assay with SK-OV-3 ovarian; 79% with IGROV1 ovarian; 74.9% with OVCAR-3 ovarian; 64.9% in the assay with HS 578T breast. In addition, the growth in the assay on NCI/ADR-RES ovarian is 71.2%.
With `CCc1nc(N)nc(N)c1C#CC(C)c1ccc(-c2ccncc2)cc1Cl` (centres undefined), the growth in the assay on SK-MEL-2 melanoma was 33.3%; in the assay with EKVX NSCLC, 25%; in the assay with SN12C renal it was 18.4%; with UO-31 renal, 10.9%; with TK-10 renal it was 18.8%; in the assay with ACHN renal, 14.1%. Moreover, the growth in the assay with A498 renal is 22.7%; with CCRF-CEM leukemia it was 10.9%; in the assay on MOLT-4 leukemia, 10.2%; with SR leukemia, 14.7%; with RPMI-8226 leukemia it was 15.1%; with OVCAR-8 ovarian it was 20.8%. Moreover, the growth in the assay on OVCAR-5 ovarian was 57.6%; in the assay on OVCAR-4 ovarian, 30.9%; with SK-OV-3 ovarian, 33%; in the assay with IGROV1 ovarian it was 18.2%; in the assay with OVCAR-3 ovarian, 19.1%; with HS 578T breast it was 38.7%. Also, in the assay on NCI/ADR-RES ovarian, the growth was 21.8%.
